The first assay deals with T1, FLI1 (Homo sapiens, UniProt Q01543 1-452).
T1 sequence: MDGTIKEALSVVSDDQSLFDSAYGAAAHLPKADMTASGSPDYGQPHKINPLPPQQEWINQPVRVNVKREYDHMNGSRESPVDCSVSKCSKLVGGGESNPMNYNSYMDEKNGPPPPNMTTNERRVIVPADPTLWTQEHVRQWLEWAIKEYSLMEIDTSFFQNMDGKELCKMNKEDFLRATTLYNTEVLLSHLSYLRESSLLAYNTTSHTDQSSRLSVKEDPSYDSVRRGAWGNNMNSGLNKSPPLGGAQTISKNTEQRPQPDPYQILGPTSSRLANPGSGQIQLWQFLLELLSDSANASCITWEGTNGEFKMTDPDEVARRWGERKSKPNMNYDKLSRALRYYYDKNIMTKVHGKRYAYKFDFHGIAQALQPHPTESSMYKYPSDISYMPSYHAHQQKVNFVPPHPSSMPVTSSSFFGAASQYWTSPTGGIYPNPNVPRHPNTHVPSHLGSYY
In words: DAPPL (digital affinity profiling via proximity ligation, sequencing); 10 mM Tris-HCl pH 7.5, 50 mM NaCl, 1 mM DTT, 4% glycerol, room temperature, 30 min; GST-TFs on glutathione beads, 16-mer random dsDNA library, 0.1% formaldehyde crosslink after washing; high values mean tight binding. As to conditions: protein: recombinant; tags: N-terminal GST; dsDNA, one strand shown. The method in brief: (§1)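 Pools were built from human transcription factors expressed in yeast as GST fusions, captured on glutathione beads and DNA-barcoded, along with a tag-only sample. Incubation with 200 nmole of a 16-mer random double-stranded DNA library lasted 30 min at room temperature in Tris/NaCl/DTT/glycerol buffer, and was followed by washing, 0.1% formaldehyde crosslinking, proximity ligation, PCR amplification and Illumina NextSeq500 sequencing. Binding signal is the quotient of each hexamer's read frequency for a factor and its frequency for the tag-only sample.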
Turning to CGACTT, the binding signal is 1.84 fold enrichment (6-mer frequency, TF over GST control).
On to TTTTAG, for which the binding signal is 1.2 fold enrichment (6-mer frequency, TF over GST control).
On the same count and under the same terms, under CAATGC stands 1.21 fold enrichment (6-mer frequency, TF over GST control); under ACCCCC, 1.17 fold enrichment (6-mer frequency, TF over GST control); under CACCAC, 1.15 fold enrichment (6-mer frequency, TF over GST control).
On the same count and under the same terms, the value for AAATAG was 1.18 fold enrichment (6-mer frequency, TF over GST control); that for ACTCCC was 1.52 fold enrichment (6-mer frequency, TF over GST control).
Same read-out and setting: the value for TACTAA was 1.2 fold enrichment (6-mer frequency, TF over GST control).
For AACGAC, the binding signal was 1.14 fold enrichment (6-mer frequency, TF over GST control).
Turning to AAGCGC, the binding signal is 1.2 fold enrichment (6-mer frequency, TF over GST control).
As for CGCTAC, the binding signal is 1.24 fold enrichment (6-mer frequency, TF over GST control).
Still for that read-out and setting: the value for CACTGC was 1.45 fold enrichment (6-mer frequency, TF over GST control).
With GTCCAC, the binding signal is 1.03 fold enrichment (6-mer frequency, TF over GST control).
Same read-out and setting: the value for ATGGAA was 1.17 fold enrichment (6-mer frequency, TF over GST control); that for GATACG was 1.11 fold enrichment (6-mer frequency, TF over GST control); that for CATGGT was 1.25 fold enrichment (6-mer frequency, TF over GST control).
The same measure, in the same setting: under TATGGT stands 1.38 fold enrichment (6-mer frequency, TF over GST control); under TCCCCA, 1.38 fold enrichment (6-mer frequency, TF over GST control); under GTTCAT, 1.19 fold enrichment (6-mer frequency, TF over GST control).
Same read-out and setting: the value for ACACAT was 1.34 fold enrichment (6-mer frequency, TF over GST control); that for CACTTG was 1.36 fold enrichment (6-mer frequency, TF over GST control); that for AACACG was 1.26 fold enrichment (6-mer frequency, TF over GST control).
For ACATCA, the binding signal is 1.11 fold enrichment (6-mer frequency, TF over GST control).
Same read-out and setting: under CAACCC stands 1.15 fold enrichment (6-mer frequency, TF over GST control).
On the same count and under the same terms, under TTTCAA stands 1.24 fold enrichment (6-mer frequency, TF over GST control); under CTGGTC, 1.11 fold enrichment (6-mer frequency, TF over GST control).
Same read-out and setting: the value for TTACCG was 1.16 fold enrichment (6-mer frequency, TF over GST control); that for CTCGCC was 1.16 fold enrichment (6-mer frequency, TF over GST control); that for TCCCGT was 1.24 fold enrichment (6-mer frequency, TF over GST control).
On to CTCGAA, for which the binding signal was 1.23 fold enrichment (6-mer frequency, TF over GST control).
The same measure, in the same setting: the value for CATGCT was 1.33 fold enrichment (6-mer frequency, TF over GST control); that for GTCACT was 1.1 fold enrichment (6-mer frequency, TF over GST control).
Same read-out and setting: under ATCTTT stands 1.26 fold enrichment (6-mer frequency, TF over GST control).
The same measure, in the same setting: the value for TTATTC was 1.48 fold enrichment (6-mer frequency, TF over GST control); that for TCATCA was 1.18 fold enrichment (6-mer frequency, TF over GST control); that for GCACTG was 1.18 fold enrichment (6-mer frequency, TF over GST control).
On to ATGTAT, for which the binding signal was 1.34 fold enrichment (6-mer frequency, TF over GST control).
On to CCCTAA, for which the binding signal is 1.16 fold enrichment (6-mer frequency, TF over GST control).
On the same count and under the same terms, the value for CTCAGC was 1.15 fold enrichment (6-mer frequency, TF over GST control).

For the next assay, the target named is T2, ELK1 (Homo sapiens, UniProt P19419 1-428).
T2 sequence: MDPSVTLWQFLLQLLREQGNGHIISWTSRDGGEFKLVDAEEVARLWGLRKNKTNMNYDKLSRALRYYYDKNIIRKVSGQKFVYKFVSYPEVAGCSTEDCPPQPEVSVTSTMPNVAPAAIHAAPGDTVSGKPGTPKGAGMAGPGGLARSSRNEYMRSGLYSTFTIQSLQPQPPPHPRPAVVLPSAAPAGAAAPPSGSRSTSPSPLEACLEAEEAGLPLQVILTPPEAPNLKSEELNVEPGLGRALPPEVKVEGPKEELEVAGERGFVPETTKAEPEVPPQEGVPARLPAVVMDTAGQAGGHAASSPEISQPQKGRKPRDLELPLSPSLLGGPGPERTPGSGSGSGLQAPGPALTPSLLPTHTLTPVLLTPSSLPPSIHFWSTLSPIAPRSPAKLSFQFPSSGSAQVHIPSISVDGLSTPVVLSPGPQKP
Described as above. Conditions: protein: recombinant; tags: N-terminal GST; dsDNA, one strand shown. The method in brief: as §1
For the sequence CGACTT, the binding signal was 1.85 fold enrichment (6-mer frequency, TF over GST control).
The same measure, in the same setting: the value for TTTTAG was 1.07 fold enrichment (6-mer frequency, TF over GST control); that for CAATGC was 1.23 fold enrichment (6-mer frequency, TF over GST control); that for ACCCCC was 1.16 fold enrichment (6-mer frequency, TF over GST control).
Regarding CACCAC, the binding signal was 1.2 fold enrichment (6-mer frequency, TF over GST control).
The same measure, in the same setting: the value for AAATAG was 1.1 fold enrichment (6-mer frequency, TF over GST control); that for ACTCCC was 1.2 fold enrichment (6-mer frequency, TF over GST control).
Same read-out and setting: under TACTAA stands 1.23 fold enrichment (6-mer frequency, TF over GST control); under AACGAC, 1.19 fold enrichment (6-mer frequency, TF over GST control).
Turning to AAGCGC, the binding signal was 1.11 fold enrichment (6-mer frequency, TF over GST control).
Still for that read-out and setting: the value for CGCTAC was 1.23 fold enrichment (6-mer frequency, TF over GST control); that for CACTGC was 1.46 fold enrichment (6-mer frequency, TF over GST control); that for GTCCAC was 1.07 fold enrichment (6-mer frequency, TF over GST control).
ATGGAA: the binding signal is 1.11 fold enrichment (6-mer frequency, TF over GST control).
Still for that read-out and setting: the value for GATACG was 1.12 fold enrichment (6-mer frequency, TF over GST control); that for CATGGT was 1.29 fold enrichment (6-mer frequency, TF over GST control); that for TATGGT was 1.3 fold enrichment (6-mer frequency, TF over GST control).
On the same count and under the same terms, under TCCCCA stands 1.29 fold enrichment (6-mer frequency, TF over GST control); under GTTCAT, 1.25 fold enrichment (6-mer frequency, TF over GST control).

(Values after article PMC7862700, “An all-to-all approach to the identification of sequence-specific readers for epigenetic DNA modifications on cytosine”.)
